This note sets out measurements from PubChem BioAssay (NCATS).

Each structure is given as a SMILES string. Where “and” joins values, the source holds several entries; their conditions need not be identical. Equal values may be shown once. Results filed as inconclusive are left out. Calls of active or inactive are those of the source. Unless noted, calls follow the shape of the dose curve; as a rule, active = well fitted curve in the direction sought with a large enough effect; inconclusive = small, poorly fitted or top-dose-only effect, or another doubt; inactive = no such curve, though single readings can be large; an effect the other way counts as inactive or inconclusive.

Assay [1] can be described thus: Cell Viability - MRC5 (AID 434; calls by dose curve;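 also: potency is read from the fitted curve at half-maximal effect; potency reflects cytotoxicity seen as loss of intracellular ATP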). The conditions noted are these: MRC5 lung fibroblast viability, qHTS. Summed up: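 MRC5 normal human lung fibroblasts (1500/well) were treated with compounds for 40 hr at 37 °C in complete medium, and viable cells were measured as intracellular ATP by CellTiter-Glo luminescence. AC50 came from Hill fits, normalized to DMSO and 100 uM tamoxifen.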

Assay [2] can be described thus: Cell Viability - SK-N-SH (AID 435; calls by dose curve;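 also: potency is read from the fitted curve at half-maximal effect; compound exposure lasted 40 h at 37 °C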). The conditions noted are these: SK-N-SH neuroblastoma cell viability qHTS. Summed up: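 SK-N-SH human neuroblastoma cells (1500/well) were exposed to compounds in complete medium for 40 h at 37 °C, and intracellular ATP was then measured by CellTiter-Glo luminescence. AC50 was taken from Hill fits, normalized to DMSO and 100 uM tamoxifen.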
(In general: Quantitative high-throughput screening tests each substance at several concentrations.)

Assay [3] in a line: Cellular Toxicity (caspase-3) Jurkat (AID 655).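 Also: cells exposed to compound for 16 h at 37 °C before reading.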 Particulars: Jurkat caspase-3 activation, luminescence; caspase-3 activation: at 92.2 µM (top of the series), DMSO = 0%, tamoxifen = 100%. Summed up:
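Jurkat cells (5000/well) in complete medium were treated with compounds for 16 hr at 37 °C, then Caspase-Glo 3/7 luminescence was read after 20 min at room temperature. Data normalized to DMSO (basal) and 100 uM tamoxifen (100%); AC50 from Hill fit.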

The nature of assay [4]: Cellular Toxicity (caspase-3) HUV-EC-C (AID 656). Particulars: HUV-EC-C cells, caspase-3 activation (apoptosis), vehicle = 0, 100 µM tamoxifen = 100%; series mostly up to 92.2 µM. Summed up:
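HUV-EC-C endothelial cells, 1000/well, were pre-incubated 5 hr at 37°C, then exposed to compounds for 16 hr at 37°C. Caspase-Glo 3/7 luminescence was read after 20 min at room temperature. AC50 came from Hill fits, normalized to DMSO and 100 uM tamoxifen.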

The nature of assay [5]: Cellular Toxicity (caspase-3) H-4-II-E (AID 663). Also: potency is read from the fitted curve at half-maximal effect.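 As to caspase-3 activation: cells exposed to compound for 16 hr before readout.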 Particulars: H-4-II-E rat hepatoma; Potency: caspase-3 activation; series mostly up to 92.2 µM. Put shortly:
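Luminescence from caspase-cleaved aminoluciferin substrate, read 20 min after reagent addition, reports caspase 3/7 activation in rat H-4-II-E cells after 16 hr compound exposure. Normalized to DMSO (basal) and 100 uM tamoxifen (100%); AC50 from Hill fits.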

Assay [6] concerns the target Cytochrome P450 3A4 (Homo sapiens) (UniProt P08684). Nature of the assay: qHTS Assay for Inhibitors and Substrates of Cytochrome P450 3A4 (AID 884). Also: nearly all actives have a fitted effect of over 50% in size. Also: potency is read from the fitted curve at half-maximal effect. Particulars: recombinant CYP3A4, Luciferin-PPXE luminescence; series mostly up to 57.1 µM. Put shortly:
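20 nM human CYP3A4 with 25 uM Luciferin-PPXE (at KM) in 200 mM KPO4, preincubated 10 min with compound; NADPH regeneration started a 60 min RT reaction. Luciferin detected by luminescence, normalized to 57 uM ketoconazole as full inhibition.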

Assay [7] in a line: MultiTox-Fluor Cytotoxicity Assay - LYMP1-001 - Live Cells (AID 947).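 Also: 0% = DMSO only and full inhibition = tetraoctylammonium bromide control.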 Particulars: LYMP1-001 lymphoblastoid cells, live-cell protease fluorescence viability; series mostly up to 92.2 µM.
The nature of assay [8]: Cell Viability - LYMP1-002 - Assay at 16 hr (AID 948).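 Also: 0% = DMSO alone and full effect = 92 µM tetraoctylammonium bromide.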 The conditions noted are these: LYMP1-002 lymphoblastoid cell viability; series mostly up to 92.2 µM. Put shortly: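 Human lymphoblastoid cells (LYMP1-002), 2500/well, were preincubated 5 hr at 37 C, then exposed to compounds for 16 hr at 37 C in complete medium. Cellular ATP was read by CellTiter-Glo luminescence after 30 min at room temperature; AC50 from Hill fits.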

Assay [9] is described as follows: Cell Viability - LYMP2-004 (AID 966).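 Also: plate controls were DMSO only for no effect and tetraoctylammonium bromide control for full effect; nearly all actives have a fitted effect of over 65% in size.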 Particulars: LYMP2-004 lymphoblastoid cell viability, qHTS; series mostly up to 92.2 µM. Summed up:
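Cells seeded 2500/well, rested 5 hr at 37 C, dosed across a concentration series, incubated 24 hr at 37 C, then CellTiter-Glo added for 30 min at room temperature and luminescence read. Hill fitting gave AC50.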

Assay [10] is described as follows: Cell Viability - LYMP2-015 (AID 971). Also: nearly all actives have a fitted effect of over 55% in size. Also: potency is read from the fitted curve at half-maximal effect. Particulars: LYMP2-015 lymphoblastoid cell viability; series mostly up to 92.2 µM. Summed up: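 Luminescent ATP read-out (CellTiter-Glo) served as the viability measure after lymphoblastoid cells were exposed to compounds for 24 hours at 37 C. Concentration-response data were fitted with the Hill equation to give AC50.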
Assay [11] is described as follows: Cell Viability - LYMP2-019 (AID 973). Also: nearly all actives have a fitted effect of over 55% in size. Also: potency is read from the fitted curve at half-maximal effect. The conditions noted are these: LYMP2-019 lymphoblastoid cell line viability; series mostly up to 92.2 µM. Summed up: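 Luminescent ATP read-out (CellTiter-Glo, 30 min room temperature) served as the viability measure after 24 hr treatment of lymphoblastoid cells at 37 C. Concentration-response data were fitted to the Hill equation for AC50.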

Assay [12] is described as follows: Cell Viability - LYMP2-007 (AID 979).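 Also: cells exposed to compound for 24 h before reading; nearly all actives have a fitted effect of over 60% in size.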 Also: potency is read from the fitted curve at half-maximal effect. Particulars: LYMP2-007 lymphoblastoid cell viability; series mostly up to 92.2 µM. Put shortly:
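Luminescent ATP signal (CellTiter-Glo) serves as the viability read-out after 24 hr compound treatment of lymphoblastoid cells in complete medium at 37 C. Concentration-response data were fitted to the Hill equation to give AC50 values.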

Assay [13] is described as follows: Cell Viability - LYMP2-008 (AID 980). Also: % is scaled to controls: 0 for no effect and ±100 for the full control effect; nearly all actives have a fitted effect of over 60% in size. Particulars: LYMP2-008 lymphoblastoid cell viability, qHTS; series mostly up to 92.2 µM. Summed up:
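qHTS, human lymphoblastoid line, 2500 cells/well; 5 hr preincubation, 24 hr compound, 37 C. CellTiter-Glo ATP luminescence. AC50 via Hill equation. Tetraoctylammonium bromide positive control.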

Assay [14] in a line: Cell Viability - LYMP2-014 (AID 983).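 Also: plate controls were DMSO only for no effect and 92 µM tetraoctylammonium bromide for full effect; nearly all actives have a fitted effect of over 50% in size.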 The conditions noted are these: LYMP2-014 lymphoblastoid cells, viability qHTS; series mostly up to 92.2 µM. Put shortly: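 Luminescent ATP signal (CellTiter-Glo, 30 min at room temperature) serves as the viability read-out after 24 hr compound exposure at 37 C. Cells were seeded at 2500 per well and settled 5 hr beforehand.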
Assay [15] is described as follows: Cell Viability - LYMP2-018 (AID 985).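 Also: plate controls were DMSO only for no effect and tetraoctylammonium bromide at 92 µM for full effect; nearly all actives have a fitted effect of over 50% in size.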 The conditions noted are these: LYMP2-018 lymphoblastoid cells, viability (qHTS); series mostly up to 92.2 µM. Put shortly:
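Luminescent ATP signal (CellTiter-Glo, read after 30 min at room temperature) reports viable cells after 24 hr compound treatment at 37 C. Concentration-response data were fitted to the standard Hill equation for AC50.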

The nature of assay [16]: Cell Viability - LYMP2-020 (AID 986). Also: nearly all actives have a fitted effect of over 55% in size. Also: potency is read from the fitted curve at half-maximal effect. The conditions noted are these: series mostly up to 92.2 µM. Summed up:
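Luminescent ATP signal (CellTiter-Glo, 30 min at room temperature) is the read-out after 24 h compound treatment of lymphoblastoid cells at 37 C. AC50 values come from Hill-equation fits across concentrations.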

Assay [17] is described as follows: Cell Viability - LYMP2-022 (AID 987). Also: nearly all actives have a fitted effect of over 55% in size. Also: potency is read from the fitted curve at half-maximal effect. Particulars: LYMP2-022 lymphoblastoid cell viability; series mostly up to 92.2 µM. Put shortly: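 qHTS: human lymphoblastoid cells 2500/well; 5 hr 37 C; cpd added; 24 hr 37 C; CellTiter-Glo, 30 min RT; luminescence. AC50 via Hill fit; tetraoctylammonium bromide positive ctrl.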
A short description of assay [18]: Cell Viability - LYMP2-026 (AID 989). Also: % is scaled to controls: 0 for no effect and ±100 for the full control effect; nearly all actives have a fitted effect of over 50% in size. Particulars: LYMP2-026 lymphoblastoid cell viability, qHTS; series mostly up to 92.2 µM. Put shortly: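 Luminescent ATP signal (CellTiter-Glo, 30 min room temperature) measures viable lymphoblastoid cells after 24 hr compound treatment at 37 C. Decreased ATP reflects acute toxicity; AC50 values come from Hill-equation modeling.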

Assay [19] can be described thus: qHTS assay for small molecule antagonists of retinoid X receptor alpha signaling (AID 588546).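 Also: cells stimulated with 9-cis-retinoic acid as agonist; % is scaled to controls: 0 for no effect and ±100 for the full control effect.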 The conditions noted are these: HEK293T RXRa-UAS-bla, beta-lactamase ratio, antagonist mode; measured here: W530 green channel, cytotoxicity proxy. Summed up:
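Beta-lactamase reporter inhibition, read as CCF4 fluorescence ratio (ex 405, em 460/530 nm) after 2 h at RT. HEK293T UAS-bla cells, 2500/well, were stimulated with 9-cis-RA at 500 or 100 nM final alongside test compound for 18 h at 37 C.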

The target of assay [20] is Voltage-gated inwardly rectifying potassium channel KCNH2 (Homo sapiens) (UniProt Q12809). Kind of assay: qHTS Assay for Small Molecule Inhibitors of the Human hERG Channel Activity (AID 588834). Particulars: U2OS BacMam hERG, FluxOR thallium flux fluorescence; series mostly up to 92.2 µM. Put shortly: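 U2OS cells transduced with hERG via BacMam (MOI ~100), plated 2000/well, loaded with FluxOR thallium dye, compound ~10 min, then stimulation buffer; fluorescence decrease read kinetically; AC50 from Hill fits.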
Voltage-gated inwardly rectifying potassium channel KCNH2 (Homo sapiens), sequence (Q12809 whole entry, looked up): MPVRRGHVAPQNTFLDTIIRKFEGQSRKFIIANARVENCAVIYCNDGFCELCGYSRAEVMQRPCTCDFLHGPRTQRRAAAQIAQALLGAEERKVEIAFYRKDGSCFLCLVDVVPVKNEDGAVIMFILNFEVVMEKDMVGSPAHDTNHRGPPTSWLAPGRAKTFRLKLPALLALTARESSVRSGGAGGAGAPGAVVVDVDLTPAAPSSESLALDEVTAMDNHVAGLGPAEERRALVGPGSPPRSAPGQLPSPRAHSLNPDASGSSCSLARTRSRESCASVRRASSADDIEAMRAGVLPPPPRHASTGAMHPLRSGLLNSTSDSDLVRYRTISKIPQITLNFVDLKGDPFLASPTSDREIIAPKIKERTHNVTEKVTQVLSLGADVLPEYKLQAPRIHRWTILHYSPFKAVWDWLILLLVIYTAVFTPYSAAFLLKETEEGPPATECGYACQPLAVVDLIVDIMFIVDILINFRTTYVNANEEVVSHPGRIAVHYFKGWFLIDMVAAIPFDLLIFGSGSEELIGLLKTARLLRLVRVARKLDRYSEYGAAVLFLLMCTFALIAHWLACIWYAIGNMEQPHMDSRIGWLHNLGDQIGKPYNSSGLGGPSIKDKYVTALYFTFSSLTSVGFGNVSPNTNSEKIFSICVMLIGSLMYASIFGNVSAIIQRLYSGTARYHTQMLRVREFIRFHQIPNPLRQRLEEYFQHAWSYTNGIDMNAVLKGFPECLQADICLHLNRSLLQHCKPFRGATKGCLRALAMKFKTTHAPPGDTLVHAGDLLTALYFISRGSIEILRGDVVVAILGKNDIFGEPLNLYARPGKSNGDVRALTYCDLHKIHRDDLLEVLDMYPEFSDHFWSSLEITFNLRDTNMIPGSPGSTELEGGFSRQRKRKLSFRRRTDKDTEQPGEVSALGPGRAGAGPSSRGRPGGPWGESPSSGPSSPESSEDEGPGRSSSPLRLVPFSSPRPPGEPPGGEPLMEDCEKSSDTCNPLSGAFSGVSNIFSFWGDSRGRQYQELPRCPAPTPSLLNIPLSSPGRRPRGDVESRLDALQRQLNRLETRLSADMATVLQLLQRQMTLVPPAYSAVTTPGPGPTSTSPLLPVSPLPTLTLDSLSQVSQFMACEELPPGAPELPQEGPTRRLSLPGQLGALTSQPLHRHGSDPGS

Cytochrome P450 3A4 (Homo sapiens), sequence (P08684 whole entry, looked up): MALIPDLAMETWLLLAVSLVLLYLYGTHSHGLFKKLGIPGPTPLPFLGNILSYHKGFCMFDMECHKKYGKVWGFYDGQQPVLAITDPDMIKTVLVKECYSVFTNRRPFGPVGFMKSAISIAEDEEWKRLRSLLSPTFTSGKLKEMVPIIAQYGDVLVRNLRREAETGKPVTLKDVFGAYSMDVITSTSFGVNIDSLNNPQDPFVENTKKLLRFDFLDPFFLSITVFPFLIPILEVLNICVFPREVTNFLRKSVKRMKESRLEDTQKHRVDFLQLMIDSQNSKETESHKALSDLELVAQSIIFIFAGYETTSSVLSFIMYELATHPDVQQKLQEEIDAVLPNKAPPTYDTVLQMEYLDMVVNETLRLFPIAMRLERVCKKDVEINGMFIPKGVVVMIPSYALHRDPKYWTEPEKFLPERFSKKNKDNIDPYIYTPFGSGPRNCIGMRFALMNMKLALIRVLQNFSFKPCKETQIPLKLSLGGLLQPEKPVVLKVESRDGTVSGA

As to `CCCCCCCCCCCOC(=O)c1ccccc1C(=O)OCCCCCCCCCCC`, the Potency in assay [1] and in assay [2] was > 92 µM (inactive) in each case. Further, the caspase-3 activation in [3] is 2.1% (inactive). Further, the compound was called inactive in assay [4], in assay [7] and in [8]. In addition, the Potency entry in [5], in [6], in assay [9], in assay [10], in [11] and in assay [12] was “inactive” in each case. Further, the Potency entry in assay [13], in [14], in assay [15], in assay [16], in assay [17] and in assay [18] was “inactive” each time. Besides, in assay [20], the Potency entry was “inactive”. Moreover, the max response in assay [19] is 5.25%.

Take `O=C(O)C(Br)Br`: in assay [1], the Potency was > 92 µM (inactive). Also, in [3], the caspase-3 activation is 6.46% (inactive). Besides, the compound was called inactive in assay [4], in assay [7] and in [8]. Also, the Potency entry in assay [5], in [6], in [9], in [10], in assay [11] and in [12] was “inactive” in each case. The Potency entry in assay [13], in assay [14], in assay [15], in [16], in [18] and in assay [20] was “inactive” each time. Also, the max response in [19] was -1.6%.

For `Cc1ccc(N=C=O)cc1N=C=O`, the results for the Potency in [1], in [2] and in assay [6] were > 92 µM (inactive), > 92 µM (inactive) and 15.8 µM (active), respectively. For the same compound, the caspase-3 activation in [3] was 0.0584% (inactive). The outcome in [4] and in assay [8] was inactive. Also, the Potency result in assay [9], in [10], in assay [11], in [12], in [13] and in assay [14] was “inactive” each time. For the same compound, the Potency entry in [15], in [16], in assay [17], in [18] and in [20] was “inactive” throughout. The max response in assay [19] was 4.82% and -6.24%.

As to `Oc1cc(Cl)ccc1Cl`, the Potency in [1] and in assay [2] was > 92 µM (inactive) throughout. Also, the caspase-3 activation in [3] was 1.27% (inactive). The Potency result in assay [5], in [9], in assay [10], in [11], in assay [12] and in assay [13] was “inactive” each time. Further, the Potency result in [14], in assay [15], in assay [16], in assay [17], in assay [18] and in assay [20] was “inactive” throughout. Moreover, the compound was called inactive in assay [7] and in [8]. Moreover, the max response in assay [19] is -4.84% and -5.75%.

For `O=[N+]([O-])/C=C/c1ccccc1`, the outcome in assay [4] and in [8] was inactive. For the same compound, the Potency in assay [5] is 6.31 µM (active); in [10] it was 39.8 µM (active); in assay [11], 39.8 µM (active); in assay [12] it was 31.6 µM (active); in assay [16] it was 50.1 µM (active); in [17], 39.8 µM (active). In addition, the Potency result in assay [6] and in assay [20] was “inactive” each time. For the same compound, in [19], the max response is -11.2%.

For the compound `C(CCOCC1CO1)COCC1CO1` (stereo unspecified), the Potency in [1] is > 92 µM (inactive); in [2], 27.7 µM (inactive). The caspase-3 activation in [3] is 15.1% (inactive). Further, the call in assay [4], in assay [7] and in [8] was inactive. For the same compound, the Potency entry in assay [5], in assay [6], in assay [10], in [11], in assay [12] and in [13] was “inactive” throughout. Besides, the Potency result in [14], in [16], in assay [18] and in assay [20] was “inactive” throughout. Moreover, the max response in [19] is 5.96%.

On to `CC(C)(C)OOC(=O)c1ccccc1`, for which the Potency in [1] and in assay [2] was > 92 µM (inactive) each time. The caspase-3 activation in assay [3] was 6.04% (inactive). Further, the compound was classed as inactive in assay [4] and in assay [8]. The Potency entry in assay [5], in assay [6], in assay [9], in assay [10], in assay [11] and in [12] was “inactive” in each case. The Potency entry in assay [13], in assay [14], in [15], in assay [16], in assay [17] and in assay [18] was “inactive” each time. The Potency result in assay [20] was “inactive”. In addition, the max response in assay [19] was -18.8% and -11.9%.
